Data: PubChem BioAssay (NCI)
The panel holds about 83,000 compounds, 20% with a hit somewhere; the sample as a whole holds those more often.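 Plates (96-well) were seeded with cells, treated with compound at one concentration, and incubated for 48 hours before percent growth was determined.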 Values without a mark were called inactive. Activity calls are given as the source filed them. How the source made its calls: active means growth percent below 10; inactive means the rest.

Columns and labels:
Assay in all cases: NCI-60 one-dose screen, 48 h (100 = growth as untreated, 0 = no growth, -100 = all killed)
[1] = test system: NCI-H23 lung; details: 10 µM unless noted
[2] = test system: NCI-H322M lung; details: 10 µM unless noted
[3] = test system: HOP-62 NSCLC; details: 10 µM unless noted
[4] = test system: NCI-H460 lung; details: 10 µM unless noted
[5] = test system: HOP-92 NSCLC; details: 10 µM unless noted
[6] = test system: A549/ATCC NSCLC; details: 10 µM unless noted
[7] = test system: 786-0 renal; details: 10 µM unless noted
[8] = test system: COLO 205 colon; details: 10 µM unless noted
[9] = test system: NCI-H522 lung; details: 10 µM

COC(=O)N/N=C/c1coc2ccc(Cl)cc2c1=O
growth [1]: 99.4% | growth [2]: 99.2% | growth [3]: 74.7% | growth [4]: 102% | growth [5]: 1.24% (active) | growth [6]: 103% | growth [7]: 104% | growth [8]: 91.4%

COc1ccc(-n2cnc3cc(C(=O)N4CCCCC4)ccc32)cc1
growth [1]: 95.5% | growth [2]: 102% | growth [3]: 91.4% | growth [5]: 95.3% | growth [6]: 103% | growth [7]: 100% | growth [8]: 105%

CCSc1nc(Nc2ccc(S(=O)(=O)Nc3ccon3)cc2)c(C#N)c(-c2cccc(Br)c2)n1
growth [1]: 101% | growth [2]: 74.3% | growth [3]: 93.9% | growth [4]: 106% | growth [5]: 90.2% | growth [9]: 87.3% | growth [7]: 94.8% | growth [8]: 117%

CC1CN(/N=C/c2ccc([N+](=O)[O-])o2)C(=N)O1 (stereo not given)
growth [1]: 97.1% | growth [2]: 117% | growth [3]: 103% | growth [4]: 96% | growth [5]: 88.8% | growth [9]: 87.8% | growth [7]: 108% | growth [8]: 113%

Nc1nc(NC2CC2)c2ncn(C3C=CC(CO)C3)c2n1 (stereo not given)
growth [1]: 107% | growth [2]: 94% | growth [3]: 104% | growth [4]: 118% | growth [5]: 97% | growth [6]: 108% | growth [7]: 107% | growth [8]: 121%

Cc1csc(C#Cc2cncc(O)c2)n1
growth [1]: 111% | growth [2]: 113% | growth [3]: 110% | growth [4]: 121% | growth [5]: 121% | growth [6]: 108% | growth [7]: 105% | growth [8]: 105%

O=c1[nH]cc(Nc2cc(Cl)c3nonc3c2[N+](=O)[O-])c(=O)[nH]1
growth [1]: 91.2% | growth [2]: 110% | growth [3]: 102% | growth [4]: 107% | growth [5]: 95.5% | growth [9]: 98% | growth [7]: 105% | growth [8]: 109%
